Reference: PubChem BioAssay (NCATS)
Inconclusive results are not listed. Where a call stands in place of a potency, no number is given. Activity calls are given as the source filed them. Calls follow the shape of the dose curve; as a rule, active = well fitted inhibition curve with a large enough effect; inconclusive = small, poorly fitted or top-dose-only effect; inactive = no such curve, though single readings can be large or run the other way.

Target: Retinaldehyde dehydrogenase 3 (Homo sapiens) (UniProt P47895)
Experiment: qHTS for Inhibitors of the Aldehyde Dehydrogenase Family (ALDH1A3) Primary screen (AID 2061315)
Settings: ALDH inhibition qHTS; series mostly up to 56 µM
Potency is read from the fitted curve at half-maximal effect.

| Compound | Potency |
| --- | --- |
| C=C1[C@@]23C(=O)O[C@H](C)[C@]24O[C@@]2(C(=C)[C@]5(C=CC(=O)OC5(C)C)CC[C@]32C)[C@H](O)[C@@]1(C)OC4=O | inactive |
| Cc1ccccc1-n1c(Cn2cnc3c(N)ncnc32)nc2cccc(C)c2c1=O | inactive |
| CC(=O)OCC1=C(C(=O)O)N2C(=O)[C@@H](N)[C@H]2SC1 | inactive |
| CCC1CC2CN3CCc4c([nH]c5ccccc45)C(C(=O)OC)(C2)C13 (configuration not stated) | inactive |
| CN(C)[C@@H]1C(=O)C(C(N)=O)=C(O)[C@@]2(O)C(=O)C3=C(O)c4c(O)ccc(Cl)c4[C@@](C)(O)C3C[C@@H]12 (some centres not stated) | inactive |
| O=C(N[C@@H](COc1ccc2[nH]c(=O)[nH]c2c1)c1ccccc1)c1cccn(Cc2ccc(F)c(F)c2)c1=O | inactive |
| CCNC(=O)C[C@@H]1N=C(c2ccc(Cl)cc2)c2cc(OC)ccc2-n2c(C)nnc21 | inactive |
| C/C=C(/C)C(=O)O[C@H]1C(C)=C2[C@H]([C@@H]1OC(=O)CCCCCCC)[C@@](C)(OC(C)=O)C[C@H](OC(=O)CCC)[C@@]1(O)[C@H]2OC(=O)[C@@]1(C)O | inactive |
| CC(C)[C@H](NC(=O)c1nn(Cc2ccc(F)cc2)c2ccccc12)C(N)=O | inactive |
| C[C@H](Nc1ncnc2nc[nH]c12)c1nc2ccc(F)cc2c(=O)n1-c1ccccc1 | inactive |
| FC(F)(F)c1ccc(N2CCNCC2)nc1Cl | inactive |
| O=C(C[C@@H]1NCCC[C@H]1O)Cn1cnc2ccccc2c1=O | inactive |
| CN1C(=O)[C@]23CC4C(C)(C)[C@@]5(C[C@@]41CN2CC[C@@]3(C)O)C(=O)Nc1c5ccc2c1OC=CC(C)(C)O2 (some centres not stated) | inactive |
| C[C@]12CC[C@@H]3c4ccc(OC(=O)N(CCCl)CCCl)cc4CC[C@H]3[C@@H]1CC[C@@H]2OP(=O)(O)O | inactive |
| COc1ccc2c3c([nH]c2c1)C(C=C(C)C)N1C(=O)C2CCCN2C(=O)C1C3 (configuration not stated) | inactive |
| c1cncc(OC[C@@H]2CCN2)c1 | inactive |
| C[C@@H]1O[C@@H](O[C@H]2CC[C@@]3(C)C(CC[C@@H]4C3CC[C@]3(C)[C@@H](C5=CC(=O)OC5)CC[C@]43O)C2)[C@H](O)[C@H](O)[C@H]1O (some centres not stated) | inactive |
| CN[C@@H]1C[C@H]2O[C@@](C)([C@@H]1OC)n1c3ccccc3c3c4c(c5c6ccccc6n2c5c31)C(=O)NC4 | inactive |

| Compound | Potency |
| --- | --- |
| NC(=O)[C@@H](CC1CC1)[C@@H](CCC(F)(F)F)C(=O)N[C@H]1N=C(c2ccccc2)c2cccc(F)c2NC1=O | inactive |
| O=C(NCC1CCOCC1)c1cnc(Nc2ccc(Cl)cc2Cl)nc1C(F)(F)F | inactive |
| O=C(O)CNC(=O)c1c(O)c2ccccc2n(Cc2ccccc2)c1=O | inactive |
| C/C=C(\C)C(=O)OC1CC2C(CC=C3CC(OC4CC(OC)C(OC5CC(OC)C(OC6OC(C)C(OC7OC(CO)C(O)C(O)C7O)C(OC)C6O)C(C)O5)C(C)O4)CCC32C)C2(O)CCC(C(C)=O)C12C (configuration not stated) | inactive |
| Clc1ccc(N2C[C@H]3CC[C@@H](C2)N3)nn1 | inactive |
| CC12Cc3cn[nH]c3C=C1CCC1C2CCC2(C)C1CCC2(C)O (configuration not stated) | inactive |
| CCC(C)/C=C(C)/C=C/C1=CC2=C(Cl)C(=O)C(C)(OC(C)=O)C(=O)C2=CO1 (configuration not stated) | inactive |
| O=C(Oc1ccc([N+](=O)[O-])cc1)N1CCC(C(O)(c2ccc3c(c2)OCO3)c2ccc3c(c2)OCO3)CC1 | inactive |
| CNC(=O)c1ccc(N2C(=S)N(c3ccc(C#N)c(C(F)(F)F)c3)C(=O)C23CCC3)cc1F | inactive |
| Cc1cc(SCc2sc(-c3ccc(C(F)(F)F)c(F)c3)nc2C)ccc1OCC(=O)O | inactive |
| Cc1cccc(NC(=O)c2ccc(C(F)(F)F)cc2C(=O)O)n1 | inactive |
| CCCCOC(=O)c1ccnc2cc(C(OCCN3CCCCC3)c3ccccc3Cl)sc12 (configuration not stated) | inactive |
| CC(C)=C1CC[C@]23CO[C@H](C2)[C@@](O)(C(=O)O)CCC13 (some centres not stated) | inactive |
| CC(=O)O[C@H]1CC[C@H]2[C@@H]3CC[C@H]4CC(=O)C=C(C)[C@]4(C)[C@H]3CC[C@]12C | inactive |
| CC(C)OC(=O)c1ccnc2cc(C(OCCN3CCCCC3)c3ccccc3Cl)sc12 (configuration not stated) | inactive |
| CC1(N2CCC(n3c([C@@H]4CCCNC4)nc4ccccc43)CC2)CCCCCCC1 | inactive |
| CNc1ccc2oc(C[C@H]3O[C@@]4(CC[C@H]3C)O[C@H](C(C)C(=O)c3ccc[nH]3)[C@H](C)C[C@H]4C)nc2c1C(=O)O (some centres not stated) | 11200 nM (active) |
| COc1cc(C)[nH]c(=O)c1CNC(=O)c1c(C)n([C@H](C)C2CCOCC2)c2ccccc12 | inactive |

Test system: not listed separately
Experiment: BET inhibitor-based combinations targeting novel dependencies in MECOM-rearranged (r) AML: SET-2 cell line (AID 2202231); also: nearly all actives have a fitted effect of over 35% in size
Settings: SET-2 AML cells viability, CellTiter-Glo luminescence, 48 h; viability: active compounds read low, concentration not given here
In short: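 Here, 11-point titrations of each agent were applied to 500 seeded cells and incubated 48 hr; CellTiter-Glo signal, scaled against DMSO and empty wells, was integrated as AUC, then Z-scored within the individual line.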

| Compound | viability | Potency |
| --- | --- | --- |
| CCOC(=O)Nc1ccc(NCc2ccc(F)cc2)cc1N | 102% (inactive) | – |
| O=C(N[C@@H](COc1ccc2[nH]c(=O)[nH]c2c1)c1ccccc1)c1cccn(Cc2ccc(F)c(F)c2)c1=O | 94% (inactive) | – |
| CCNC(=O)C[C@@H]1N=C(c2ccc(Cl)cc2)c2cc(OC)ccc2-n2c(C)nnc21 | – | 2630 nM (active) |
| C/C=C(/C)C(=O)O[C@H]1C(C)=C2[C@H]([C@@H]1OC(=O)CCCCCCC)[C@@](C)(OC(C)=O)C[C@H](OC(=O)CCC)[C@@]1(O)[C@H]2OC(=O)[C@@]1(C)O | – | 263 nM (active) |
| C[C@]12CC[C@@H]3c4ccc(OC(=O)N(CCCl)CCCl)cc4CC[C@H]3[C@@H]1CC[C@@H]2OP(=O)(O)O | 112% (inactive) | – |
| C#C[C@]1(O)C=C[C@H]2[C@@H]3CCC4=CC(=O)CC[C@@H]4[C@H]3CC[C@@]21CC | 95.4% (inactive) | – |
| NC(=O)[C@@H](CC1CC1)[C@@H](CCC(F)(F)F)C(=O)N[C@H]1N=C(c2ccccc2)c2cccc(F)c2NC1=O | 117% (inactive) | – |
| O=C(NCC1CCOCC1)c1cnc(Nc2ccc(Cl)cc2Cl)nc1C(F)(F)F | 97.9% (inactive) | – |
| O=C(Oc1ccc([N+](=O)[O-])cc1)N1CCC(C(O)(c2ccc3c(c2)OCO3)c2ccc3c(c2)OCO3)CC1 | 104% (inactive) | – |
| CNC(=O)c1ccc(N2C(=S)N(c3ccc(C#N)c(C(F)(F)F)c3)C(=O)C23CCC3)cc1F | 101% (inactive) | – |
| Cc1cc(SCc2sc(-c3ccc(C(F)(F)F)c(F)c3)nc2C)ccc1OCC(=O)O | 99.6% (inactive) | – |
